Records with an inconclusive call do not appear. Activity calls are given as the source filed them. Unless noted, calls follow the shape of the dose curve; as a rule, active = well fitted curve in the direction sought with a large enough effect; inconclusive = small, poorly fitted or top-dose-only effect, or another doubt; inactive = no such curve, though single readings can be large; an effect the other way counts as inactive or inconclusive.

Assay [1] has as its target Glucocorticoid receptor (Homo sapiens) (UniProt P04150). In words: qHTS assay for small molecule agonists of glucocorticoid receptor signaling (AID 588532; active = well fitted curve in the direction sought with a large enough effect in the signal ratio, with a control signal flat; the % refers to the signal ratio;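 also: 100% = dexamethasone at 0.1 µM and 0% = DMSO only wells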). The settings on record: HeLa MMTV-bla, beta-lactamase ratio, agonist, 18 h; stronger effect = higher value; percent of dexamethasone control, DMSO zero. Put shortly: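 Quantitative HTS using CellSensor MMTV-bla HeLa cells in charcoal/dextran-treated serum; compounds tested up to 92 uM. After 18 h at 37 C, CCF4 dye reported reporter induction.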
A general note: Quantitative high-throughput screening tests each substance at several concentrations.

Assay [2] has as its target Vitamin D3 receptor (Homo sapiens) (UniProt P11473). The assay can be described thus: qHTS assay for small molecule antagonists of vitamin D receptor signaling (AID 588541; calls by dose curve;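 also: receptor activated by calcitriol during compound treatment; % is scaled to controls: 0 for no effect and ±100 for the full control effect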). The settings on record: HEK293T VDR-UAS-bla, beta-lactamase ratio, antagonist mode; series mostly up to 76.7 µM. Put shortly: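 Antagonist-mode beta-lactamase reporter assay: HEK293T VDR-UAS-bla cells were exposed to titrated compound alongside 1-alpha,25-dihydroxyvitamin D3 at 3 nM final for 16 h. Values were normalized to the 50 nM agonist control and DMSO basal, with IC50 and efficacy from Hill equation fits.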

Assay [3] has as its target Thyroid hormone receptor beta (Homo sapiens) (UniProt P10828). The assay can be described thus: qHTS assay for small molecule antagonists of thyroid hormone receptor beta signaling (AID 588547; active = well fitted inhibition curve with a large enough effect in the signal ratio, with a control signal flat, not every such curve was filed as active; the % refers to the signal ratio;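 also: cells stimulated with 0.4 nM T3 agonist during compound exposure; % is scaled to controls: 0 for no effect and ±100 for the full control effect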). The settings on record: TR-UAS-bla HEK293, beta-lactamase ratio, antagonist mode, 18 h. Summed up:
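Inhibition of T3-driven (0.4nM final) beta-lactamase reporter activity was measured over 0.59 nM to 92 uM compound after 18 h at 37 C. The cells were GripTite HEK293 TR-UAS-bla in charcoal/dextran-stripped serum, with CCF4 ratio read-out and IC50 from Hill fits.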

Assay [4] can be described thus: qHTS assay for small molecule activators of the p53 signaling pathway (AID 651743; active = well fitted activation curve with a large enough effect in the signal ratio, not every such curve was filed as active; the % refers to the signal ratio; also: % of control where 0% means no effect). The settings on record: HCT-116 p53RE-bla, beta-lactamase FRET ratio, 16 h; activation: stronger effect = higher value. Put shortly: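 A beta-lactamase reporter under p53 response element control, stably carried by HCT-116 cells, reported pathway activation. Test compounds were applied for 16 hours at 37 C, and fluorescence was measured 2 hours after adding the B/G FRET substrate.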

The nature of assay [5]: qHTS assay for environmental chemicals that activate the Aryl hydrocarbon Receptor (AhR) signaling pathway (AID 651777). Also: % of control where 0% means no effect; nearly all actives have a fitted effect of over 15% in size. The settings on record: 1A2-DRE human hepatoma cells, luciferase, 24 h; activation: stronger effect = higher value. Summed up:
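Reporter gene assay: hepatoma cells with DRE/CYP1A2-luciferase, 24 hr compound incubation at 37 C, 5% CO2, luminescence after One-Glo (30 min, RT).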

The target of assay [6] is Peroxisome proliferator-activated receptor alpha (Homo sapiens) (UniProt Q07869). The assay can be described thus: qHTS assay for small molecule agonists of the peroxisome proliferator-activated receptor alpha (PPARalpha) signaling pathway (AID 651778). Also: % of control where 0% means no effect. The settings on record: PathHunter PPARalpha complementation, chemiluminescence, 6 h; max response: stronger effect = higher value. Put shortly: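 Chemiluminescence from complemented enzyme reported PPARalpha activation in cells after 6 hr of compound treatment at 37 C. The detection reagent was incubated for 60 min at room temperature, and compounds were scored as agonists.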
Chain of Peroxisome proliferator-activated receptor alpha (Homo sapiens) (Q07869 whole entry, looked up): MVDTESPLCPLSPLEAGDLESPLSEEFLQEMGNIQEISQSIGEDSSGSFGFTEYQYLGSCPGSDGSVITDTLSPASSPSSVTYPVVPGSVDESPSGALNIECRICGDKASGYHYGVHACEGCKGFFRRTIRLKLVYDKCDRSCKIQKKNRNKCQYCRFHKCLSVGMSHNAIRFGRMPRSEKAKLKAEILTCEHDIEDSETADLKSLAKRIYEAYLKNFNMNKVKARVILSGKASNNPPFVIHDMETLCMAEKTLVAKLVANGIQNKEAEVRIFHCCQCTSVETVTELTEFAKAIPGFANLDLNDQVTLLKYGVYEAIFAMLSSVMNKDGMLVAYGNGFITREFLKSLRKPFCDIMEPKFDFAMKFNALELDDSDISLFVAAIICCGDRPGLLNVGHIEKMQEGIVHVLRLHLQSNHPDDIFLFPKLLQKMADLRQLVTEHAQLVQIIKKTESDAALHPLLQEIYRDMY

A short description of assay [7]: qHTS assay for small molecule agonists of the antioxidant response element (ARE) signaling pathway measured by Nrf2-dependant transcriptional activity (AID 720636; active = well fitted curve in the direction sought with a large enough effect in the repeat runs; an effect the other way counts as inactive or inconclusive; also: % of control where 0% means no effect). The settings on record: ARE-luc HepG2, Nrf2 luciferase reporter, 16 h; series mostly up to 92.4 µM. Summed up: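 Nrf2-dependent transcription is measured in ARE-luc HepG2 cells: compound is applied for 16 hr at 37 C after a 6 hr attachment period, and luciferase activity is quantified by luminescence using ONE-Glo.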

Assay [8] can be described thus: qHTS assay for small molecule agonists of the antioxidant response element (ARE) signaling pathway measured by Nrf2-dependant transcriptional activity - cell viability counter screen (AID 720653; active = well fitted curve in the direction sought with a large enough effect in the repeat runs; an effect the other way counts as inactive or inconclusive; also: potency is read from the fitted curve at half-maximal effect; as to max response: % is scaled to controls: 0 for no effect and ±100 for the full control effect). The settings on record: ARE-bla HepG2 viability, CellTiter-Glo ATP luminescence, 16 h; max response: stronger effect = lower value. Put shortly:
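Cytotoxicity counter screen: intracellular ATP quantified by CellTiter-Glo luminescence in the same ARE-bla HepG2 plates, after 16 h compound exposure and a 2 h beta-lactamase substrate step.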

The nature of assay [9]: qHTS assay for cell viability of HEK293 cells (AID 743288). Also: nearly all actives have a fitted effect of over 50% in size. Also: potency is read from the fitted curve at half-maximal effect. The settings on record: ATP luminescence (CellTiter-Glo), 18 h; max response: stronger effect = lower value. Put shortly: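 Steps: plate 2,000 parental HEK293 cells per well; incubate ≥5 h, 37 C; add compounds in DMSO; incubate 18 h, 37 C; add CellTiter-Glo; wait 30 min at room temperature; read luminescence.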
Assay [10] can be described thus: qHTS assay for cell viability of the p53RE-bla HCT-116 cell line (AID 743292). Also: nearly all actives have a fitted effect of over 55% in size. Also: potency is read from the fitted curve at half-maximal effect. The settings on record: p53RE-bla HCT-116 viability, ATP luminescence, 16 h; series mostly up to 95 µM. Put shortly: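 ATP-based luminescence, 16 h compound exposure at 37 C, p53RE-bla HCT-116 cells at 4,000/well.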
Assay [11] addresses Nuclear receptor subfamily 1 group I member 2 (Rattus norvegicus) (UniProt Q9R1A7). The assay can be described thus: qHTS assay for small molecule activators of the rat pregnane X receptor (rPXR) signaling pathway (AID 651751; call rule not given here; also: 0% is about no effect). The settings on record: rPXR reporter cells, luciferase (One-Glo), 24 h.
Assay [12] can be described thus: qHTS assay for small molecule antagonists of peroxisome proliferator-activated receptor delta signaling (AID 588535; active = well fitted inhibition curve with a large enough effect in the signal ratio, with a control signal flat, not every such curve was filed as active; the % refers to the signal ratio;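 as to max response: cells co-treated with a PPAR-delta agonist as stimulator during compound exposure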). The settings on record: HEK293T PPARd-UAS-bla, beta-lactamase FRET ratio, 18 h; 460 nm channel. Put shortly: (§1)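 Antagonist-mode qHTS using GeneBLAzer PPAR-delta-UAS-bla HEK293T cells; compound exposure 18 hrs at 37 C over a titration. Ratiometric CCF4 fluorescence at 460/530 nm; concentration-response points fitted to the Hill equation.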

Assay [13] deals with Peroxisome proliferator-activated receptor delta (Homo sapiens) (UniProt Q03181). Described as above. The settings on record: HEK293T PPARd-UAS-bla, beta-lactamase FRET ratio, 18 h; series mostly up to 76.7 µM. Summed up:
as §1

Assay [14] has as its target Peroxisome proliferator-activated receptor gamma (Homo sapiens) (UniProt P37231). The assay can be described thus: qHTS assay for small molecule agonists of peroxisome proliferator-activated receptor gamma signaling (AID 588536; active = well fitted curve in the direction sought with a large enough effect in the signal ratio, with a control signal flat, not every such curve was filed as active; the % refers to the signal ratio). The settings on record: HEK293 PPARg-UAS-bla, beta-lactamase ratio, 16 h, percent of rosiglitazone response, DMSO as zero; series mostly up to 76.7 µM. Put shortly: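 Beta-lactamase reporter read-out: CCF4 fluorescence (ex 405, em 460/530 nm) after 2 h at RT. HEK293 GeneBLAzer cells were treated for 16 h at 37 C. Hill fits gave EC50 and efficacy versus 2 uM rosiglitazone (100%) and DMSO (0%).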

Assay [15] has as its target Vitamin D3 receptor (Homo sapiens) (UniProt P11473). The assay can be described thus: qHTS assay for small molecule agonists of vitamin D receptor signaling (AID 588543; calls by dose curve;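 also: 0% = DMSO basal and 100% = reference agonist control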). The settings on record: HEK293T VDR-UAS-bla, beta-lactamase ratio, 16 h; series mostly up to 76.8 µM. Summed up: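 VDR-UAS-bla HEK293T cells, 2000/well, 2% charcoal-stripped FBS; compound titration 16 h at 37 C; CCF4 beta-lactamase ratio read. Normalized to 50 nM 1-alpha,25-dihydroxyvitamin D3 (100%) and DMSO; Hill fit gives EC50, efficacy.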

In assay [16] the target is Thyroid hormone receptor beta (Homo sapiens) (UniProt P10828). The assay can be described thus: qHTS assay for small molecule agonists of thyroid hormone receptor beta signaling (AID 588545; calls by dose curve). The settings on record: TR-UAS-bla GripTite HEK 293, beta-lactamase ratio, agonist mode, 18 h; series mostly up to 76.7 µM. Put shortly: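 In this cell-based screen, titrated compounds act on HEK 293 cells held in medium with 2% charcoal/dextran FBS, NEAA and pyruvate for 18 hrs at 37 C. Responses are expressed relative to T3 (10 nM) as 100% and basal DMSO as 0%.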
Chain of Thyroid hormone receptor beta (Homo sapiens) (P10828 whole entry, looked up): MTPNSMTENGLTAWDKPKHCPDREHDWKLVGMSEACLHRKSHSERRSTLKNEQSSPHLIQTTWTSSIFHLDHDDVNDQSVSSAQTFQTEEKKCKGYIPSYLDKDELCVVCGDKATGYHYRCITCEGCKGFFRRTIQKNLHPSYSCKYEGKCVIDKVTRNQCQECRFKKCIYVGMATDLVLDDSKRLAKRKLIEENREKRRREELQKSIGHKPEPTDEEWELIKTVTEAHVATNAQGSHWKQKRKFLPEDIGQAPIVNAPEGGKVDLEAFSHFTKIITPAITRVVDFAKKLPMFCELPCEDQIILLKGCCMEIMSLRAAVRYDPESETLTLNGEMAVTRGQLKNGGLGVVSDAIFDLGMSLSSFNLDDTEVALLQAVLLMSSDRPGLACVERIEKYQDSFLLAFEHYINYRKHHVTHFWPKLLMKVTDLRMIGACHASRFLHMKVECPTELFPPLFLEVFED

Assay [17] can be described thus: qHTS assay for small molecule antagonists of retinoid X receptor alpha signaling (AID 588546; active = well fitted inhibition curve with a large enough effect in the signal ratio, with a control signal flat, not every such curve was filed as active; the % refers to the signal ratio;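 also: cells stimulated with 9-cis-retinoic acid as agonist; % is scaled to controls: 0 for no effect and ±100 for the full control effect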). The settings on record: HEK293T RXRa-UAS-bla, beta-lactamase ratio, antagonist mode; measured here: W530 green channel, cytotoxicity proxy. Put shortly: (§2)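 Beta-lactamase reporter inhibition, read as CCF4 fluorescence ratio (ex 405, em 460/530 nm) after 2 h at RT. HEK293T UAS-bla cells, 2500/well, were stimulated with 9-cis-RA at 500 or 100 nM final alongside test compound for 18 h at 37 C.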

Assay [18] deals with Retinoic acid receptor RXR-alpha (Homo sapiens) (UniProt P19793). The description is as above. The settings on record: HEK293T RXRa-UAS-bla, beta-lactamase ratio, antagonist mode. Put shortly: as §2
Chain of Retinoic acid receptor RXR-alpha (Homo sapiens) (P19793 whole entry, looked up): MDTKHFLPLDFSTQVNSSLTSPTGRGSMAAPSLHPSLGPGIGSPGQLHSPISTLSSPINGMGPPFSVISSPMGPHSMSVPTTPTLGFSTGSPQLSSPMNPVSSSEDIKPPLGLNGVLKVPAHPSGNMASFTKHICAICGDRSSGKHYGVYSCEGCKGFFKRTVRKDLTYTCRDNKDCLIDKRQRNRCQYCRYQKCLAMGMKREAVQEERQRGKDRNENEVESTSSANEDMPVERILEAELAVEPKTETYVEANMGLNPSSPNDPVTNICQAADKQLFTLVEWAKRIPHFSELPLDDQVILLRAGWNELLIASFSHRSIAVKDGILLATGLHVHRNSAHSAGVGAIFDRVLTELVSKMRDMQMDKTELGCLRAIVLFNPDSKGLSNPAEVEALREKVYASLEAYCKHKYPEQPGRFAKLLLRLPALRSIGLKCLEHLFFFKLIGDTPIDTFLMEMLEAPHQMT
Assay [19] can be described thus: qHTS assay for small molecule activators of the human pregnane X receptor (PXR) signaling pathway (AID 720659; call rule not given here; also: 0% is about no effect). The settings on record: DPX-2 HepG2 CYP3A4-luciferase, 24 h; series mostly up to 92.3 µM.
Assay [20] in a line: qHTS assay for small molecule agonists of retinoid X receptor alpha signaling (AID 588544). The settings on record: HEK293T RXRa-UAS-bla, beta-lactamase reporter, 18 h; 530 nm emission.

Chain of Glucocorticoid receptor (Homo sapiens) (P04150 whole entry, looked up): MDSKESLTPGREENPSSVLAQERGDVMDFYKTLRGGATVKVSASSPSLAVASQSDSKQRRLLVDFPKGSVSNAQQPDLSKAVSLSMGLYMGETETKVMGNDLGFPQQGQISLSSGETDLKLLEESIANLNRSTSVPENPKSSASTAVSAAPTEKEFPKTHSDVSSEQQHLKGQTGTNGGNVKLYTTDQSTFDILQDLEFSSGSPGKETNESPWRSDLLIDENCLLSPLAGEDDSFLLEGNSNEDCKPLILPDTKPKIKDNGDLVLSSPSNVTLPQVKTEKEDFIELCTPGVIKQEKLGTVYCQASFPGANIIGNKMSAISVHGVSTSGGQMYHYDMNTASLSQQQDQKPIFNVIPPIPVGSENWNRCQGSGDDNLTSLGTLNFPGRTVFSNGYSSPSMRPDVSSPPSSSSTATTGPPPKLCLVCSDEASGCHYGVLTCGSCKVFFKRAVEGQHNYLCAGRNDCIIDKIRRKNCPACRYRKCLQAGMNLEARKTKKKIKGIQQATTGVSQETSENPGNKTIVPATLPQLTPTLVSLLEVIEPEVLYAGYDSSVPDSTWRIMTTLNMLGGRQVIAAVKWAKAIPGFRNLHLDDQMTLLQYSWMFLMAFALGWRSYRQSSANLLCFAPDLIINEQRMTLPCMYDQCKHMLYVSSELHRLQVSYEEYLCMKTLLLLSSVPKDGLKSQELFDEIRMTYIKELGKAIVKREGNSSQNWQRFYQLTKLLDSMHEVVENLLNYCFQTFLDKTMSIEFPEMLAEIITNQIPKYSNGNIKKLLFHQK
Chain of Peroxisome proliferator-activated receptor gamma (Homo sapiens) (P37231 whole entry, looked up): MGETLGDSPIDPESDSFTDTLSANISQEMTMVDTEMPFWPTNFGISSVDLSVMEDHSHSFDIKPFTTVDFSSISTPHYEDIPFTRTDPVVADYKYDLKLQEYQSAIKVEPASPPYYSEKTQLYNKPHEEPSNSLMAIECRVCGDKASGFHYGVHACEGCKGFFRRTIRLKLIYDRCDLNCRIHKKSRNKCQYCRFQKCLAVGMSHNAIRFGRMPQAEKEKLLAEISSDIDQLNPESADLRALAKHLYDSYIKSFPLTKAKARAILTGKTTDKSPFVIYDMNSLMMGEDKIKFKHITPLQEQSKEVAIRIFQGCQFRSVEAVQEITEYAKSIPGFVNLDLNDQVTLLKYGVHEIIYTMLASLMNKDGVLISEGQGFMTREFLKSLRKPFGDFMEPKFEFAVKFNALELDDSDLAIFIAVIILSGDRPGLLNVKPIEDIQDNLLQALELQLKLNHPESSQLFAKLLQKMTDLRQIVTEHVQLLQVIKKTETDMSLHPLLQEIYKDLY
Chain of Vitamin D3 receptor (Homo sapiens) (P11473 whole entry, looked up): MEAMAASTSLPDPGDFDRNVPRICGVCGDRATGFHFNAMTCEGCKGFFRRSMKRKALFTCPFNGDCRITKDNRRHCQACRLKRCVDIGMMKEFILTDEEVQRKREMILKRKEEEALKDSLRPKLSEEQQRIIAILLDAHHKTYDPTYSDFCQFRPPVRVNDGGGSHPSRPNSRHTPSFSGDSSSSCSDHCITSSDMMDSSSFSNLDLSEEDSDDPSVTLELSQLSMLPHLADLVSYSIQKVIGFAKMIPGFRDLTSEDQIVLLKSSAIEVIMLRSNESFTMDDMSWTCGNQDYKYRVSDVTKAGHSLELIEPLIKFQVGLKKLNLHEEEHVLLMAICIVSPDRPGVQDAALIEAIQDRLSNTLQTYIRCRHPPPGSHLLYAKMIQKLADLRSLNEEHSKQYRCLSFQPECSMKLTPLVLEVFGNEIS
Chain of Peroxisome proliferator-activated receptor delta (Homo sapiens) (Q03181 whole entry, looked up): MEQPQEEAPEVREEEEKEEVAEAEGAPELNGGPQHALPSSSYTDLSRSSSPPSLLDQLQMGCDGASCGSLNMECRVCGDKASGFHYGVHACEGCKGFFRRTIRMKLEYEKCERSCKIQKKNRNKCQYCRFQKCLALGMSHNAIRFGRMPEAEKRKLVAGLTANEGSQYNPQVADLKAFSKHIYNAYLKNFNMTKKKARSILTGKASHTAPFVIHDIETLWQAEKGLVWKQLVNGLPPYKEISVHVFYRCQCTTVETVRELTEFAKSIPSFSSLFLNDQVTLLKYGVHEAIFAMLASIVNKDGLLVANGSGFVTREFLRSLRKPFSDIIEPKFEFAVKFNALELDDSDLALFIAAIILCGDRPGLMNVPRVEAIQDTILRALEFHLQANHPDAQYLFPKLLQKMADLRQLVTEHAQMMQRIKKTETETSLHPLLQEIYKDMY
Chain of Nuclear receptor subfamily 1 group I member 2 (Rattus norvegicus) (Q9R1A7 whole entry, looked up): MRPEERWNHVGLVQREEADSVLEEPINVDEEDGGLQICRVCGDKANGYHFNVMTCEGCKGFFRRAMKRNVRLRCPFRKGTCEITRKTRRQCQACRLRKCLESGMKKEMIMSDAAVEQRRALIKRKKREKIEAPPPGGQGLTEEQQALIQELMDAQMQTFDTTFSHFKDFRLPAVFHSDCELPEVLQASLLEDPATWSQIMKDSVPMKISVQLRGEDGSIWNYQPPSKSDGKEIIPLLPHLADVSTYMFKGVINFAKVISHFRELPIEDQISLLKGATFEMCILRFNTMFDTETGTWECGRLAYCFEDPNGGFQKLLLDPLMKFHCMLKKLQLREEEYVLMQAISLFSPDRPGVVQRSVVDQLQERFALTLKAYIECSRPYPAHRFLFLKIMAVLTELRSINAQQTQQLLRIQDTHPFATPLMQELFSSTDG

Take `Oc1ccc(C(c2ccc(O)cc2)C(Cl)(Cl)Cl)cc1`: the results for the activation in assay [1], in [4] and in assay [5] were 1.17% (inactive), -3.4% (inactive) and 10% (inactive), respectively. For the same compound, the Potency result in [2], in assay [7] and in assay [10] was “inactive” each time. The activity change % (negative = inhibition) in [3] was -14.4% (inactive). The max response in assay [6] is -1.42% (inactive); in assay [8], -3.02% (inactive); in [9], -13.2% (inactive); in assay [11] it was 2.83% (inactive).
With `CCCC/C=C\CCCCCCCCCC=O`, the max response is -21.9% in [12]; -13.9% in assay [17]; 6.53% (inactive) in [18]; 7.85% (inactive) in assay [6]; -12.8% (inactive) in assay [8]; 3.95% (inactive) in assay [9]. For the same compound, in assay [11], the max response was 4.56% (inactive). Further, the Potency result in assay [13], in assay [2], in assay [16], in assay [7] and in assay [10] was “inactive” throughout. For the same compound, the outcome in assay [14], in assay [15] and in assay [19] was inactive. Further, the activation in [4] was 0.222% (inactive); in assay [5], 1.27% (inactive).
In the case of `CCOc1ccc(NC(=O)OC(C)C)cc1OCC`, the activation in assay [1] is -6.81% (inactive); in assay [4], -0.775% (inactive); in assay [5], 2.6% (inactive). In addition, the max response in assay [12] was -29.8%; in [17], -3.73%; in [18], -21.6% (inactive); in assay [6], 2.76% (inactive); in assay [8], -3.59% (inactive); in assay [9], -5.68% (inactive). In addition, the max response in [11] was 10.3% (inactive). Further, the Potency result in assay [13], in assay [2], in [16], in assay [7] and in assay [10] was “inactive” throughout. Further, the outcome in assay [14] and in assay [15] was inactive. For the same compound, the activity change % (negative = inhibition) in assay [3] was -11% (inactive).
For `CCCCCCCCCCCCc1ccccc1`, the max response is -16.9% in [12]; -7.45% in [20]; -16.5% in assay [17]; 3.12% (inactive) in assay [18]; -12.7% (inactive) in assay [8]; 2.81% (inactive) in [9]. Besides, the max response in assay [11] is 0.082% (inactive). The Potency entry in assay [13], in assay [2], in assay [7] and in assay [10] was “inactive” each time. The result in assay [14], in assay [15] and in assay [19] was inactive. For the same compound, the activation in [4] is -0.535% (inactive); in assay [5], 0.463% (inactive).
On to `c1ccc2c(c1)ccc1c3ccccc3ccc21`, for which the max response in assay [12] is 1.74%; in assay [20], -11.3%; in [17] it was -22.1%; in assay [18] it was -7.12% (inactive); in assay [6] it was -3.59% (inactive); in assay [8], -24.7% (inactive). For the same compound, in assay [9], the max response is -7.41% (inactive). Further, the Potency entry in [13] and in assay [10] was “inactive” throughout. In addition, the result in assay [14] and in assay [15] was inactive. Also, the activity change % (negative = inhibition) in assay [3] was 1.89% (inactive). Moreover, the activation in assay [4] is 0.403% (inactive).
Take `CCCCCCCCCCCC(=O)OC`: the activation in assay [1] is -11.5% (inactive); in assay [5], 1.82% (inactive). The result in assay [15] was inactive. In [6], the max response was 2.34% (inactive). Moreover, the Potency in assay [8] is 35.5 µM (active); in assay [9] it was 25.1 µM (active); in [10] it was 28.2 µM (active).
With `COCCOCCOCCOC`, the activation in [1] was -5.4% (inactive); in assay [4] it was 0.451% (inactive); in assay [5], -0.0635% (inactive). Also, the result in [14] and in assay [19] was inactive. Besides, the Potency entry in [2], in assay [16] and in [10] was “inactive” in each case. Moreover, the max response is -14.6% in assay [20]; 0.474% in [17]; 2.59% (inactive) in assay [18]; -0.298% (inactive) in assay [6]; 1.56% (inactive) in assay [8]; -11.9% (inactive) in [9]. The max response in assay [11] is -0.732% (inactive). For the same compound, the activity change % (negative = inhibition) in [3] was 2.02% (inactive).
